Values without a mark were called inactive. Results filed as inconclusive are left out. Entries that show only a call come without a potency. Active and inactive are the calls of the source. Unless noted, the call rests on the fitted dose curve; in most records, active means well fitted curve in the direction sought with a large enough effect in the repeat runs; inconclusive means weak or mixed curves; inactive means no such curve, though single readings can be large; an effect the other way counts as inactive or inconclusive.
Assays:
[1] = qHTS assay for small molecule agonists of the p53 signaling pathway (AID 651631; calls by dose curve; further: nearly all actives have a fitted effect of over 15% in size; further: potency means the concentration at half of the fitted maximal effect)
Summary of the method: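 HCT-116 p53RE-bla reporter line, 16 h compound treatment at 37 °C, then fluorescence after 2 h with B/G FRET substrate.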

[2] = qHTS assay for small molecule agonists of the p53 signaling pathway - cell viability (AID 651633; calls by dose curve; further: nearly all actives have a fitted effect of over 30% in size; further: potency means the concentration at half of the fitted maximal effect)
Summary of the method: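 p53RE-bla cells were treated with compound for 16 hours at 37 C. Cytotoxicity was then measured as CellTiter-Glo luminescence after 30 min at room temperature.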

[3] = qHTS assay for small molecule disruptors of the mitochondrial membrane potential (AID 720635); further: potency means the concentration at half of the fitted maximal effect
Summary of the method: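 HepG2 cells exposed to compound 1 hr at 37C, then Mito-MPS dye 30 min. Ratio read of aggregate (540/590 nm) versus monomer (490/535 nm) fluorescence.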

[4] = qHTS assay to test for compound auto fluorescence at 535 nm (green) in HepG2 cells (AID 720675)
[5] = qHTS assay to test for compound auto fluorescence at 460 nm (blue) in HEK293 cells (AID 720678)
Summary of the method: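 Blue read-out at excitation 405 nm and emission 460 nm follows overnight compound exposure of HEK293 cells at 37C in 5% CO2. Activity is given as auto fluorescence equivalency to triamterene.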

[6] = qHTS assay to test for compound auto fluorescence at 590 nm (red) in HEK293 cells (AID 720679)
Summary of the method: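 Red channel, Ex/Em 540/590nm; signal expressed as equivalency to Rose Bengal sodium. HEK293, 2,000 cells/well, 10% dialyzed FBS; 23 nL compound pinned after 4-5 hr attachment; overnight 37C/5% CO2 before reading.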

[7] = qHTS assay to test for compound auto fluorescence at 535 nm (green) in HEK293 cells (AID 720680)
[8] = qHTS assay to test for compound auto fluorescence at 460 nm (blue) in HEK293 cell free culture (AID 720681)
Summary of the method: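 Compounds were added to cell-free DMEM with 10% FBS and fluorescence read directly. The blue channel used 405 nm excitation and 460 nm emission, with triamterene as the reference fluorophore.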

[9] = qHTS assay to test for compound auto fluorescence at 535 nm (green) in HEK293 cell free culture (AID 720682)
Summary of the method: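 Steps: dispense DMEM/10% FBS into empty wells; pin in compound or DMSO; measure fluorescence at 485/535 nm. Values are fluorescein equivalents.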

[10] = qHTS assay to test for compound auto fluorescence at 590 nm (red) in HEK293 cell free culture (AID 720683)
Summary of the method: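 Cell-free wells of DMEM with 10% FBS received compound, and intrinsic fluorescence was read at excitation/emission 540/590 nm. Values expressed as equivalence to Rose Bengal sodium.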

[11] = qHTS assay to test for compound auto fluorescence at 590 nm (red) in HepG2 cell free culture (AID 720684)
Summary of the method: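 Compounds are added to culture medium (MEM, 10% FBS) lacking cells, then fluorescence is read at excitation 540 nm, emission 590 nm, with Rose Bengal sodium as the equivalency standard.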

[12] = qHTS assay to test for compound auto fluorescence at 460 nm (blue) in HepG2 cell free culture (AID 720685)
Summary of the method: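 Compound (23 nL) or DMSO pinned into cell-free MEM with 10% FBS; blue fluorescence read at 405/460 nm excitation/emission, expressed as auto-fluorescence equivalency to triamterene.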

[13] = qHTS assay to test for compound auto fluorescence at 535 nm (green) in HepG2 cell free culture (AID 720686)
[14] = qHTS assay to test for compound auto fluorescence at 460 nm (blue) in HepG2 cells (AID 720687)
Summary of the method: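 HepG2 cells in MEM with 10% FBS, attached overnight at 37 C, were exposed to compound or DMSO for 1 hr at 37 C, 5% CO2. Blue fluorescence was read at 405/460 nm, with triamterene as reference fluorophore.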

[15] = qHTS assay for small molecules that induce genotoxicity in human embryonic kidney cells expressing luciferase-tagged ATAD5 - cell viability (AID 651634; calls by dose curve; further: nearly all actives have a fitted effect of over 25% in size; further: potency means the concentration at half of the fitted maximal effect)
Summary of the method: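 Seeding of 2,000 HEK293T ATAD5-luciferase cells per well preceded pin-tool compound transfer. Plates sat 15.5 hr at 37C under 5% CO2, then fluorescence was read after 30 min with CellTiter-Fluor.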

[16] = qHTS assay for small molecule disruptors of the mitochondrial membrane potential - cell viability (AID 720634; calls by dose curve; further: nearly all actives have a fitted effect of over 20% in size; further: potency means the concentration at half of the fitted maximal effect)
Summary of the method: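 Measuring cytotoxicity alongside mitochondrial potential, the screen quantified ATP by luminescence in HepG2 cells after 1 hr compound incubation and a 30 min room-temperature CellTiter-Glo step.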

[17] = biological target: Glucocorticoid receptor (Homo sapiens) (UniProt P04150); assay: qHTS assay to identify small molecule agonists of the glucocorticoid receptor (GR) signaling pathway (AID 720691; active means well fitted activation curve with a large enough effect in the signal ratio in the repeat runs, not every such curve was filed as active; the % refers to the signal ratio)
Summary of the method: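 Reporter read-out: fluorescence intensity following 2 h room-temperature LiveBLAzer B/G FRET substrate loading. Prior step: GR-bla HeLa cells held 4 h, then treated 18 h at 37 C.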

[18] = biological target: Glucocorticoid receptor (Homo sapiens) (UniProt P04150); assay: qHTS assay to identify small molecule antagonists of the glucocorticoid receptor (GR) signaling pathway (AID 720692; active means well fitted inhibition curve with a large enough effect in the signal ratio in the repeat runs, not every such curve was filed as active; the % refers to the signal ratio)
Summary of the method: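 Dexamethasone (5 nM final) stimulated a stably integrated GRE-beta-lactamase reporter in HeLa cells during 18 h co-incubation with compounds; signal was quantified as fluorescence intensity of B/G FRET substrate after 2 h.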

[19] = qHTS assay to test for compound auto fluorescence at 590 nm (red) in HepG2 cells (AID 720674)
Summary of the method: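 HepG2 cells, 2,000 per well in MEM with 10% FBS, attached overnight at 37 C, then got 23 nL compound or DMSO. After 1 hr at 37 C, 5% CO2, red fluorescence was read at 540/590 nm against Rose Bengal sodium as reference.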

[20] = qHTS assay for small molecules that induce genotoxicity in human embryonic kidney cells expressing luciferase-tagged ATAD5 (AID 651632); further: nearly all actives have a fitted effect of over 15% in size
Summary of the method: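 Reporter cells (HEK293T) express luciferase-tagged ATAD5, a protein that accumulates after DNA damage. Treat 16 hr at 37C/5% CO2, add Amplite, wait 30 min at RT, and read luminescence.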

Chain of Glucocorticoid receptor (Homo sapiens) (P04150 whole entry, looked up): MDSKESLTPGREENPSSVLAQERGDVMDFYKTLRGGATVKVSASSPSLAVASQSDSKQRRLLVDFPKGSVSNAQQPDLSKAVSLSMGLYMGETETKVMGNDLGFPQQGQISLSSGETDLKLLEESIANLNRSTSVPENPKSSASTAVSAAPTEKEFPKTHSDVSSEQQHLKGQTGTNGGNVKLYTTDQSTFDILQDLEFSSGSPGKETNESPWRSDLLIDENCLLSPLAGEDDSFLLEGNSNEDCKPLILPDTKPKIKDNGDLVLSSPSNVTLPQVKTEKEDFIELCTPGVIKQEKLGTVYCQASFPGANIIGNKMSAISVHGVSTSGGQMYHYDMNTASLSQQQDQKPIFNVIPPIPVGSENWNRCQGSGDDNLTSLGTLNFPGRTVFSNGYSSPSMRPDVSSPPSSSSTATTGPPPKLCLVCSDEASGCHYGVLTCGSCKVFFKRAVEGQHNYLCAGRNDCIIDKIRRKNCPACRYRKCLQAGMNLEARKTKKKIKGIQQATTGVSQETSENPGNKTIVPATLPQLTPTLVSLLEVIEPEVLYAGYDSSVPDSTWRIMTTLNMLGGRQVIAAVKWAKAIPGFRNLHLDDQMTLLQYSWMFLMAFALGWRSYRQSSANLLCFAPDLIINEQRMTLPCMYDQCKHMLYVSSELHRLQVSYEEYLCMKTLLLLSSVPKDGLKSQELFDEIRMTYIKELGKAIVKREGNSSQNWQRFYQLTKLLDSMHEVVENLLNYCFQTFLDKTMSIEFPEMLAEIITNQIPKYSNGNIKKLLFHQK

Structure (SMILES) | Potency [1] | Potency [2] | Potency [3] | outcome [4] | outcome [5] | outcome [6] | outcome [7] | outcome [8] | outcome [9] | outcome [10] | outcome [11] | outcome [12] | outcome [13] | outcome [14] | Potency [15] | Potency [16] | outcome [17] | Potency [18] | outcome [19] | Potency [20]
CCC(C)(NC(=O)c1cc(Cl)c(C)c(Cl)c1)C(=O)CCl (stereo not given) | 27.5 µM (active) | 61.5 µM (active) | 17.3 µM (active) | inactive | inactive | inactive | inactive | inactive | inactive | inactive | inactive | inactive | inactive | inactive | – | – | – | – | – | –
O=C(O)C(F)(F)C(F)(F)C(F)(F)C(F)(F)C(F)(F)C(F)(F)C(F)(F)C(F)(F)C(F)(F)C(F)(F)F | inactive | inactive | – | inactive | inactive | inactive | inactive | inactive | inactive | inactive | inactive | inactive | inactive | inactive | inactive | inactive | – | – | – | –
O=C(NCc1cccnc1)Nc1ccc([N+](=O)[O-])cc1 | inactive | inactive | 24.3 µM (active) | inactive | inactive | – | – | inactive | inactive | inactive | inactive | inactive | inactive | inactive | inactive | inactive | – | – | – | –
c1ccoc1 | inactive | inactive | inactive | inactive | inactive | inactive | – | inactive | inactive | inactive | inactive | inactive | inactive | inactive | inactive | inactive | inactive | inactive | – | –
O=S1(=O)OC(c2cc(Br)c(O)c(Br)c2)(c2cc(Br)c(O)c(Br)c2)c2ccccc21 | inactive | 44.5 µM (active) | – | inactive | inactive | inactive | inactive | – | inactive | inactive | inactive | inactive | inactive | inactive | 25 µM (active) | 28.1 µM (active) | inactive | – | inactive | –
C=CC(=O)OCC(C)C | inactive | inactive | – | inactive | inactive | – | – | inactive | inactive | inactive | inactive | inactive | inactive | inactive | inactive | – | inactive | – | inactive | –
CC(Cl)Cl | inactive | inactive | inactive | inactive | inactive | inactive | inactive | inactive | inactive | inactive | inactive | inactive | inactive | inactive | inactive | inactive | inactive | – | inactive | –
CN1C[C@H](CNC(=O)OCc2ccccc2)C[C@@H]2c3cccc4c3c(cn4C)C[C@H]21 | inactive | – | – | inactive | inactive | inactive | inactive | inactive | inactive | inactive | inactive | inactive | inactive | inactive | inactive | inactive | – | – | inactive | inactive
C=CC(=O)NCNC(=O)C=C | inactive | inactive | – | inactive | inactive | inactive | inactive | inactive | inactive | inactive | inactive | inactive | inactive | inactive | inactive | – | inactive | – | inactive | –

— PubChem BioAssay (Tox21)
